Screening data: PubChem BioAssay, National Center for Advancing Translational Sciences (NCATS)
JMJD2A Tudor inh = inhibitors of human JMJD2A Tudor domain; O75164; AlphaScreen JMJD2A-Tudor / H3K4me3 peptide binding; Potency, µM (highest dose often 114 µM), for inactives: at the highest dose activity change, negative = inhibition, usual class: inhibitors; 4.4% of 390,000 active; further: on the % scale 0 is the no-effect control and ±100 the full control effect; nearly all actives have a fitted effect of over 50% in size
L3MBTL1 inh = inhibitors of human L3MBTL1; Q9Y468; AlphaScreen L3MBTL1–H3K9me1 peptide binding; Potency, µM (doses to about 57.1 µM), without a hit: top-dose activity, negative = inhibition, most hits filed as inhibitors; 0.66% of 230,000 active; further: on the % scale 0 is the no-effect control and ±100 the full control effect; nearly all actives have a fitted effect of over 60% in size
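L3MBTL1 (50 nM) pre-complexed 30 min with biotinylated H3(1-15)K9me1 peptide (75 nM), then compounds added for 30 min at room temperature; AlphaScreen streptavidin donor/nickel chelate acceptor beads (10 ug/mL final) read after 30 min dark incubation.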
G9a block = blocks human histone lysine methyltransferase G9a. G9a H3K9 monomethylation, AlphaScreen, 2 h. Potency, µM (titrated, usually from 102 µM), without a hit: at the highest dose activity, negative = inhibition, usual class: inhibitors. Q96KQ7. 8.8% of 350,000 active. AID 504332; further: on the % scale 0 is the no-effect control and ±100 the full control effect; nearly all actives have a fitted effect of over 75% in size
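Compounds were preincubated with 20 nM G9a for 15 min, after which biotinylated H3K9 peptide (500 nM) and SAM (20 uM) started a 2 h room-temperature reaction. Monomethylated product was quantified by antibody-based AlphaScreen chemiluminescence.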
BAZ2B block = blocks human BAZ2B; 4.4% of 360,000 active; AID 504333; AlphaScreen BAZ2B-H3K14Ac peptide displacement; Potency, µM (doses to about 114 µM), for inactives: top-dose activity change, negative = inhibition, usual class: inhibitors; Q9UIF8; further: on the % scale 0 is the no-effect control and ±100 the full control effect; nearly all actives have a fitted effect of over 60% in size
Target sequence (Q9UIF8 whole entry, looked up): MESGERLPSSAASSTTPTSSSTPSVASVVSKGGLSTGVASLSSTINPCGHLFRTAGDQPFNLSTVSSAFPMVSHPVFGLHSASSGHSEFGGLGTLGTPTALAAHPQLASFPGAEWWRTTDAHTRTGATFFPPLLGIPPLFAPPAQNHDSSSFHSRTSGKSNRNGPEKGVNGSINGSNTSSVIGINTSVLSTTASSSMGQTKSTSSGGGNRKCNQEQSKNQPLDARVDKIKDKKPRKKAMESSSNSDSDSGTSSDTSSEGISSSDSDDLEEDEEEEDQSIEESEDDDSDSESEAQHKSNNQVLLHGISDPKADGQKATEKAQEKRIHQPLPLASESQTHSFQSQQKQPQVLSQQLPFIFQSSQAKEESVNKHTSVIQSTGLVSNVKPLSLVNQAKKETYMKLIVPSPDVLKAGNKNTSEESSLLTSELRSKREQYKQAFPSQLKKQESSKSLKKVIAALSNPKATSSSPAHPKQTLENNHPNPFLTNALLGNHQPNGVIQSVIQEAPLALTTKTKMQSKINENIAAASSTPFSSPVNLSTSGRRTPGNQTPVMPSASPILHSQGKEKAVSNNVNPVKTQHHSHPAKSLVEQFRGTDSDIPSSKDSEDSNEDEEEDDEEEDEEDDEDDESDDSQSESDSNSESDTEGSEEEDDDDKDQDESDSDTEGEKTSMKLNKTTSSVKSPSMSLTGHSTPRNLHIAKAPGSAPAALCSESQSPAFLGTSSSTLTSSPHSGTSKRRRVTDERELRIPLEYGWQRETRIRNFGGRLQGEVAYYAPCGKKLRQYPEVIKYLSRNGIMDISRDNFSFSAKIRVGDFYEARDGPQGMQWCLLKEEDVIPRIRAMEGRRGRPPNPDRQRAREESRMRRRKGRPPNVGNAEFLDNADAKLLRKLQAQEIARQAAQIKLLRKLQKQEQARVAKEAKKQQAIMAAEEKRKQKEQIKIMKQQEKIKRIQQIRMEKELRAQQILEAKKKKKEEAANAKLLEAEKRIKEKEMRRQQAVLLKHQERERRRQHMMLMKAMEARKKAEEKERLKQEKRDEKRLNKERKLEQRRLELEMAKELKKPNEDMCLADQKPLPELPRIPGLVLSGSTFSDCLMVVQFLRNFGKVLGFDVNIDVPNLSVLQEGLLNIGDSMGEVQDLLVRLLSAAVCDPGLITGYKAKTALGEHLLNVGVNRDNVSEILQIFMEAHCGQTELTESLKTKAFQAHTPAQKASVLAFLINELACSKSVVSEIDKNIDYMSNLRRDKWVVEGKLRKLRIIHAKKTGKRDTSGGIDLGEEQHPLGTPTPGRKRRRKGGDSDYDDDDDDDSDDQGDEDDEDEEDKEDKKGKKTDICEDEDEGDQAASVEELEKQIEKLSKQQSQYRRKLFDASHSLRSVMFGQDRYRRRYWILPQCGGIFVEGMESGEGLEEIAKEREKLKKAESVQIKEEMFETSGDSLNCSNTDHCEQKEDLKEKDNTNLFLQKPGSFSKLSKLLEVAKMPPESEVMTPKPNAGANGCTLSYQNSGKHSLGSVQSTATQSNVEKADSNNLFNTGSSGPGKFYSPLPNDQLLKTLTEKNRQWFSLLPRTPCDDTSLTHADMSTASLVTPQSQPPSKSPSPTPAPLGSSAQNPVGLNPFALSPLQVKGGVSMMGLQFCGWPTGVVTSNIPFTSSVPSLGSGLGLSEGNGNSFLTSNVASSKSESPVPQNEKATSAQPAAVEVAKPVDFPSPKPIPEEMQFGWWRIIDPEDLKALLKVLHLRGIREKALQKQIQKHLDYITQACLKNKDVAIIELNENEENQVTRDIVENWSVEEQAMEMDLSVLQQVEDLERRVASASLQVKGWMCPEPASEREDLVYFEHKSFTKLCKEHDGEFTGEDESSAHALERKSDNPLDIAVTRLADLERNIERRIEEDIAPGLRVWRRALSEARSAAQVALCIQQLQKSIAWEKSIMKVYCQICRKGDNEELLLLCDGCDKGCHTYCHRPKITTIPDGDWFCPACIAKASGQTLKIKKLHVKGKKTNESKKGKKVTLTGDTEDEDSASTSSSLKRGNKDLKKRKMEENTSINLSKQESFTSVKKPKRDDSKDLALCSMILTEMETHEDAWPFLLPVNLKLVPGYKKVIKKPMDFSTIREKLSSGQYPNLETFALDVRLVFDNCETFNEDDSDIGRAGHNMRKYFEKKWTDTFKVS
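AlphaScreen displacement of biotin-H3(5-23)K14Ac peptide (50 nM final) from BAZ2B (50 nM final) in PBS pH 7.4, 0.01% Tween-20; complex preformed 30 min RT, then compounds (top 110 uM) 30 min RT, beads 20 min dark.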
HP1b chromo inh = inhibitors of HP1-beta chromodomain binding to methylated histone tails; Potency, µM (doses to about 114 µM), inactives show at the top dose activity change, negative = inhibition, usual class: inhibitors; P83916; AlphaScreen HP1-beta / biotin-H3K9me3 peptide binding; 0.56% of 390,000 active; further: nearly all actives have a fitted effect of over 70% in size
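HP1-beta protein (50 nM final) preincubated 30 min at room temperature with biotinylated H3(1-18)K9me3 peptide (50 nM) in PBS pH 7.4, 0.01% Tween-20, then compound added for 30 min. AlphaScreen streptavidin donor/nickel chelate acceptor beads (10 ug/mL final), 30 min dark, luminescence read.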
Active calls of the source: *; u = inconclusive; x = no result shown; ! = repeats disagree; [ ] = remark or other dose. Sampled rows, rich in hits. Any-hit rate of the full collection: about 11%. The call rests on the fitted dose curve; in most records, active means well fitted inhibition curve with a large enough effect; inconclusive means small, poorly fitted or top-dose-only effect; inactive means no such curve, though single readings can be large or run the other way. Potency means the concentration at half of the fitted maximal effect.

SMILES | JMJD2A Tudor inh | L3MBTL1 inh | G9a block | BAZ2B block | HP1b chromo inh
COc1ccc(-c2c3c(=O)n(C)c(=O)n(C)c3c3n2-c2ccccc2NC3c2ccccc2OC)cc1 (stereo not given) | -13% | x | u | -5% | 28%
CNCCc1nc(N)n[nH]1 | -8% | x | 56µM* | u | 15%
Cc1cccc(C)c1NC(=O)CN1CCCC1=O | x | x | -16%[59 µM] | x | x
CC(N)(COP(=O)(O)Oc1ccccc1)C(=O)O (stereo not given) | x | x | 27%[59 µM] | x | x
CC(C)N1CCN(Cc2cccc([N+](=O)[O-])c2)CC1 | 0.89µM* | x | 3.5µM* | 50µM* | u
NC(CCCP(=O)(O)O)C(=O)O (stereo not given) | x | x | 0%[59 µM] | x | x
C#CC1(O)CCC2C3CCC4=CC(=O)CCC4(C)C3CCC21C (stereo not given) | x | x | -39%[2.33 µM] | x | x
O=c1[nH]c(=S)n(C2CC2)c(O)c1C=Nc1ccc2c(c1)OCO2 | -12% | x | 71µM* | 3% | 32%
O=[As]O[As]=O (stereo not given) | x | x | 26%[59 µM] | x | x
O=C(CCN1CCOCC1)Nc1ccc(Br)cc1C(=O)c1ccccc1 | -26% | -5% | 35µM* | -31% | 33%
Cc1c(N=Cc2c(O)n(C)c(=O)[nH]c2=O)c(=O)n(-c2ccccc2)n1C | -20% | -3% | 2% | -1% | 25%
CCOc1ccc(-c2nc3ccc(-c4nc5ccc(N6CCN(C)CC6)cc5[nH]4)cc3[nH]2)cc1 | x | x | 13µM* | x | x
COc1cccc(CCNCc2ccc(SC)cc2)c1 | 25µM* | 4% | 3.2µM* | 50µM* | u
CCCCC/C=C\C/C=C\C/C=C\C/C=C\CCCC(=O)NCc1ccoc1 | x | x | 14µM* | x | x
CCC(=Nc1ccc(Cc2ccncc2)cc1)c1c(O)n(C)c(=O)n(C)c1=O | -9% | -2% | 79µM* | -6% | 20%
Cc1cc(N2CCOCC2)ccc1/C=C1\C(=O)NC(=O)N(c2ccccc2)C1=O | -1% | 0% | -34%[12.7 µM] | u | 49%
Cc1ccc(S(=O)(=O)N(CC(=O)NCCSc2ccc(Cl)cc2)c2ccccc2C)cc1 | 2% | x | 14%[59 µM] | -17% | 52%
N#Cc1cccc(NC(=O)N2CC3(CCN(C(=O)Oc4ccccc4)CC3)C2)c1 | x | x | 11%[12.7 µM] | x | x
COc1ccc(C(=O)CC2(CC(=O)c3ccc(OC)cc3)C(=O)N(C)C(=O)N(C)C2=O)cc1 | -4% | x | 40µM* | 1% | 37%
Cc1cc(/C=C2/C(=O)NC(=O)N(c3ccccc3)C2=O)c(C)n1-c1ccc(F)cc1 | -18% | x | x | x | 15%
COc1ccc(N2CCN(CCCNC(=O)c3cnn(-c4ccc(F)cc4)c3-n3cccc3)CC2)cc1 | 45µM* | x | 13µM* | u | -11%
Cc1cc(N2C(=O)C3CCCN3C2c2ccccc2)no1 (stereo not given) | 28µM* | 43% | u | u | -25%
c1cnc(N2CC[C@@]3(CCCNC3)C2)nc1 | x | x | -21%[12.7 µM] | x | x
c1ccc(N=Nc2ccccc2)cc1 | x | x | -44%[2.33 µM] | x | x
CCOc1cc(/C=C2\C(=O)NC(=O)N(CCc3ccc(F)cc3)C2=O)ccc1O | -4% | x | 40µM* | -17% | 27%
SMILES | JMJD2A Tudor inh | L3MBTL1 inh | G9a block | BAZ2B block | HP1b chromo inh
CC(=O)c1cn(Cc2ccc(F)cc2)c2ccccc12 | -2% | 1% | 14% | -33% | 23%
CC(C)(C)NCC(O)c1cc(Cl)c(N)c(C(F)(F)F)c1 (stereo not given) | x | x | -45%[12.7 µM] | x | x
O=c1[nH]c(=S)[nH]c(O)c1C(c1ccccn1)c1c(O)[nH]c(=S)[nH]c1=O | u | -8% | 5µM* | 20µM* | 18%
Cc1ccc(/C=C2/C(=O)NC(=O)N(CC3CCCO3)C2=O)s1 (stereo not given) | -9% | -9% | 13µM* | -24% | 38%
CCOc1ccc(NC(=O)c2c(O)[nH]c(=O)[nH]c2=O)cc1 | u | x | x | x | 21%
CC(=O)N1CCN(CC(=O)Nc2ccc(C#N)c(Cl)c2)CC1 | -18% | x | -15% | 0% | 30%
